# Bioassay records (PubChem BioAssay)
# The list is not random: actives were taken first. Their share in the collection is about 3.6%.
# mHTT-CaM PPI inh = disrupts binding of mutant huntingtin to calmodulin. AlphaScreen His-mHTT/GST-CaM binding, luminescence. inhibition, % at 15 µM. hit rate 3.6% among 190,000;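 further: 0% = both proteins with DMSO and 100% = one protein alone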
# Pf apPOL inh = Pf-apPOL DNA polymerase inhibition; Recombinant Pf-apPOL, molecular beacon fluorescence, 1.5 h; inhibition, % at 10 µM; hit rate 0.25% among 210,000; AID 1794808
# Active calls of the source: *; i = inactive; . = not tested or not shown. No stated cut-off is given here; in the data, active means inhibition above about 50%; inactive means the rest.
SMILES,mHTT-CaM PPI inh,Pf apPOL inh
CN=C1S/C(=C/c2ccc(C)o2)C(=O)N1C,-3.6,.
CCOc1ccccc1NC(=O)c1c(NC(=O)CNCC2CCCO2)sc2c1CCC2 (stereo not drawn),3.0,-2.2
CC1(C)CC(=O)C2=C(C1)OC(N)=C(C#N)C2(C#N)C#N,9.0,-2.5
O=c1oc2ccccc2c(O)c1C=Nc1cccc([N+](=O)[O-])c1,-5.3,-3.0
Cc1nc(C(F)(F)F)c(C(=O)ON=C(N)c2ccc(Cl)cc2)s1,.,-1.7
O/N=C/c1cn(-c2ccccc2)nc1-c1cc2ccccc2o1,i,-1.9
O=c1/c(=C/C=C/c2ccccc2)sc2nc(-c3cccs3)nn12,52.0*,0.4
Cc1cc(C)c(C#N)c(SCC(=O)Nc2ccccc2F)n1,-2.0,-0.1
Cc1ccc(/C=C(/C#N)C(N)=S)s1,9.7,.
CCCNC(=O)c1cccc(CN2C(=O)COc3ccc(C)cc32)c1,-0.5,5.1
CC(CCc1ccccc1)NC(=O)CC(C(=O)N1CCc2ccccc21)n1ccnc1 (stereo not drawn),20.0,-7.4
CCc1nc(N2CCCC2=O)sc1C(=O)N1CCN(c2cc(C)ccc2C)CC1,95.4*,-0.5
Nc1ccc2nc(-c3ccc(Oc4ccc(-c5nc6ccc(N)cc6[nH]5)cc4)cc3)[nH]c2c1,65.0*,0.2
COC(=O)C1CN(Cc2ccc(F)cc2)CCS(=O)(=O)N1Cc1ccc(F)cc1 (stereo not drawn),18.0,-6.8
COc1ccc(C)cc1NC(=O)c1c(F)c(F)c(F)c(F)c1F,-6.1,-3.4
O=S(=O)(NCC(O)c1ccc(C(F)(F)F)cc1)c1ccc2c(c1)CCCC2 (stereo not drawn),100.1*,-2.0
O=C(Nc1ccc(F)cc1)C1(S(=O)(=O)c2ccc(Cl)cc2)CC1,-6.0,-0.7
CC1=NN(c2cc(Cl)ccc2Cl)C(=O)/C1=C/c1cccn1-c1ccc(S(N)(=O)=O)cc1,63.0*,0.2
Nc1ccc(Cl)cc1C(O)c1ccccc1 (stereo not drawn),-2.0,-6.2
O=C(c1ccccc1)N1CCC(CCNS(=O)(=O)c2ccc(F)cc2)CC1,25.9,-1.6
O=C1C(Nc2cccc(C(F)(F)F)c2)=C(n2nnc3ccccc32)C(=O)c2ccccc21,1.0,0.0
O=C(COc1ccc(Cl)cc1)Nc1ccccc1C(=O)N1CCCC1,0.6,-5.7
Cn1c2ccc(Br)cc2c2nnc(SCC(=O)N=C3NC(=O)CS3)nc21,23.0,4.9
CCN1c2cc(C)ccc2-n2cccc2C12CCN(C(=O)Nc1ccccc1Cl)CC2,26.4,0.8
CCN(Cc1ccccc1)S(=O)(=O)c1ccc(C(=O)Nc2nnc(C)o2)cc1,74.0*,-16.0
SMILES,mHTT-CaM PPI inh,Pf apPOL inh
Cc1ccc(-c2oncc2-c2nnnn2-c2ccc(Cl)cc2)cc1,.,2.7
Cc1cc(=O)[nH]c(-n2nc(C3CC3)cc2NC(=O)C2(c3ccc(Cl)cc3)CCCC2)n1,57.2*,-71.3
c1ccc(C2=NN3C(C2)c2ccccc2OC32CCCCC2)cc1 (stereo not drawn),44.0,-0.9
Cc1cccc(N2COc3ccc(Br)cc3C2)c1,99.0*,-3.0
COc1ccc(C2C(C(=O)c3ccco3)=C(O)C(=O)N2c2nnc(C)s2)cc1OC (stereo not drawn),0.7,-3.7
COc1ccc(Br)cc1C=Nc1c(-c2ccco2)nc2ccccn12,46.0,4.7
CN(C)c1ccc(C(=O)Nc2nc(C(C)(C)C)cs2)cc1[N+](=O)[O-],62.4*,-8.1
Cc1ccc(NC(=O)c2cc(S(=O)(=O)NCCc3ccccc3)ccc2F)cc1Cl,5.0,1.4
O=C(Nc1ccc(-c2nc3ccccc3o2)c(O)c1)c1ccc(-c2ccc([N+](=O)[O-])cc2)o1,36.0,-5.6
CC(C)c1cc(C2CCCN2Cc2cc(Cl)ccc2O)on1 (stereo not drawn),-30.4,4.1
Cc1cccc(N=C2C(=O)Nc3ccc(Br)cc32)c1C,66.0*,0.2
O=C(NCc1ccco1)NC1(C(F)(F)F)Oc2ccccc2O1,-2.0,-2.5
CCCCC(=O)NC(/C=C/c1ccccc1)c1cc([N+](=O)[O-])c2cccnc2c1O (stereo not drawn),14.0,-3.2
CC(Nc1ccc(Cl)cc1N)c1ccccc1 (stereo not drawn),98.4*,-4.3
CCOc1cccc(C2CC(c3ccc4c(c3)OCO4)=NC3(CCN(CC)CC3)N2)c1O (stereo not drawn),10.0,3.6
Cc1cc(C)c(S(=O)(=O)N=C2C=CC(=O)c3ccccc32)c(C)c1,66.0*,-0.2
CC(=O)N1CCc2[nH]c3ccc(C(=O)NCc4ccc(F)cc4)cc3c2C1,72.0*,3.8
O=C1NN(c2ccc(F)c(Cl)c2)C(=O)/C1=C/c1ccc(F)cc1,13.0,-5.7
O=C(c1ccc(F)c(F)c1)N1CCC(n2c(-c3ccco3)nc3cccnc32)C1 (stereo not drawn),70.7*,-5.9
COc1cccc(C=Nc2ccc3oc(-c4ccc(N(C)C)cc4)nc3c2)c1O,-3.0,-5.4
O=C(c1ccc(F)cc1)N1CCC(CCNS(=O)(=O)c2ccc(Cl)cc2)CC1,55.1*,-0.3
